# PubChem BioAssay AID540299 (ICCB-Longwood Screening Facility, Harvard Medical School, 2011)
# Screen size: about 100,000 compounds; about 440 (0.44%) were called active. No stated cut-off is given here; in the data, active means inhibition above about 21% (passing the limit was not always enough); inactive means the rest. The sample as a whole holds a higher share of actives than the screen did.
# Target: 1,4-dihydroxy-2-naphthoyl-CoA synthase (Mycobacterium tuberculosis (strain ATCC 25618 / H37Rv)) (UniProt P9WNP5)
# Sequence (P9WNP5 whole entry, looked up): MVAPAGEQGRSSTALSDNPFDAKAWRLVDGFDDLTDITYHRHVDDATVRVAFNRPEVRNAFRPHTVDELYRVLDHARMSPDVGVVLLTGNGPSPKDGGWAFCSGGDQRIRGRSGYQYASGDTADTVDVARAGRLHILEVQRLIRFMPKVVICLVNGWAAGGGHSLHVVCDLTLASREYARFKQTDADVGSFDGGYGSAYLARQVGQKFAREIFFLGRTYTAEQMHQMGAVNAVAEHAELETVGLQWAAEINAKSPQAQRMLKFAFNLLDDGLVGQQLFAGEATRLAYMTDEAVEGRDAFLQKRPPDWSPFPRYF
# Experiment: M. tuberculosis MenB inhibitors, primary screen, biochemical, absorbance (AID 540299)
# Details: MenB enzyme assay, absorbance read-out; stronger effect = higher value; concentration not given here
row,Structure (SMILES),inhibition
1,O=C(Nc1ccccc1)c1ccco1,-38.1% (inactive)
2,CC(=O)N(Cc1cc2ccccc2[nH]c1=O)c1ccccc1,-11.4% (inactive)
3,O=C1CCC(=O)N1CNc1ccc(-c2ccccc2)cc1,-8.33% (inactive)
4,CN1C(=O)C(C)(C)c2cc(S(=O)(=O)NCCc3ccco3)ccc21,-23.9% (inactive)
5,C(=C\c1ccccc1)/CNCCCN1CCOCC1,-52.5% (inactive)
6,CCc1ccc(N/N=C(\C#N)C(=O)N2CCN(C)CC2)cc1,-139% (inactive)
7,Cc1cccc(-n2nnnc2SCC(=O)c2c[nH]c3ccccc23)c1,-3.22% (inactive)
8,O=C(c1ccccc1)N1CCN(c2cccc(Cl)c2)CC1,-21% (inactive)
9,O=C1C=C/C(=N\OC(=O)c2ccccc2)C2=C1C1C=CC2C1 (stereo not drawn),-24.3% (inactive)
10,CCN(CC)C(=O)N1CCc2cc(OC)c(OC)cc2C1c1cc2cc(C)ccc2n(C(=O)N(CC)CC)c1=O (stereo not drawn),4.68% (inactive)
11,CCC(/C=N/N1C(=O)c2ccccc2C1=O)CC,4.86% (inactive)
12,CC(=O)Oc1ccc(N(C(C)=O)S(=O)(=O)c2ccc(Cl)cc2)cc1,-5.01% (inactive)
13,CC1CCNC(c2cccn2C)CC1 (stereo not drawn),-2.11% (inactive)
14,CNCC(O)CN1CCN(c2ccccc2OC)CC1 (stereo not drawn),-10.5% (inactive)
15,CC(C)(C)c1oc2cc(Br)c(O)cc2c1C(=O)O,-32.6% (inactive)
16,COc1ccc(C(=O)OCc2ccccn2)cc1,-2.18% (inactive)
17,CCc1cc(CC)c(CO)c(CC)c1/C=N/O,-27% (inactive)
18,CCCN(CCC)C(=O)c1cc(-c2ccccc2)n[nH]1,2.47% (inactive)
19,COc1ccc(N2CCN(C(=S)C3CCCCC3)CC2)cc1,1.7% (inactive)
20,CC1Sc2nnc(-c3ccc(OC(F)F)cc3)n2N=C1c1ccc(NS(C)(=O)=O)cc1 (stereo not drawn),-9.43% (inactive)
21,CCOC(=O)c1ccc2c(c1)[nH]c(=O)c(=O)n2CC,5.07% (inactive)

row,Structure (SMILES),inhibition
1,COc1ccc(S(N)(=O)=O)cc1C(=O)OC1CCCCC1=O (stereo not drawn),-12.8% (inactive)
2,CN(C)c1ccc(C=Nc2cc(Br)c3c(c2)OCCO3)cc1,7.11% (inactive)
3,CC(Oc1ccccc1)c1nn2c(-c3cccnc3)nnc2s1 (stereo not drawn),-64.7% (inactive)
4,OC(COc1ccc(Cl)cc1)C(O)C(O)c1cnn(-c2ccccc2)n1 (stereo not drawn),-25.4% (inactive)
5,COc1cccc(NC(=O)CC2CCCCC2)c1,-13.2% (inactive)
6,CC(C)c1ccc(-c2noc(C3CCCN(S(C)(=O)=O)C3)n2)cc1 (stereo not drawn),29.2% (active)
7,Cc1cc(N2CCN(C3CCCCC3)CC2)c2nncn2n1,0.645% (inactive)
8,O=C(O)CSc1ccc2nnc(-c3ccc(F)cc3)n2n1,-23.7% (inactive)
9,O=S1(=O)CCC(NC2CCCCC2)C1 (stereo not drawn),49.9% (active)
10,CC(=O)n1c2ccccc2c2nc(C)sc21,-21.4% (inactive)
11,O=C(COC(=O)c1ccc(S(=O)(=O)N2CCOCC2)cc1)Nc1ncc(Cl)cc1Cl,3.48% (inactive)
12,CCNC(=S)N1CCn2cccc2C1c1cccs1 (stereo not drawn),-29% (inactive)
13,COc1ccc(OCC(=O)N2CCC(C(N)=O)CC2)cc1,-7.08% (inactive)
14,CN1CCN(n2c(-c3ccc(Cl)cc3)csc2=Nc2ccccc2)CC1,-4.88% (inactive)
15,CCOC(CSc1nnc2c3ccccc3n(CC)c2n1)OCC,-14% (inactive)
16,CCOc1ccc(CN(C)C(C)c2nnc(-c3ccc(C)cc3)o2)cc1 (stereo not drawn),-8.7% (inactive)
17,CCOC(=O)c1c(NC(=O)c2cc(-n3cnnc3)ccc2Cl)sc2c1CCCC2,-11.9% (inactive)
18,Cc1ccc(-c2csc3ncnc(NCCO)c23)cc1,-19.8% (inactive)
19,CN(CC(=O)Nc1ccccc1SCC#N)Cc1ccc(-c2ccc(Br)cc2)o1,30.3% (active)
20,CCN(CC)C(=O)COc1ccc(/C(C)=N/NC(=O)Cc2ccccc2)cc1,-14.7% (inactive)
21,COc1ccc(-c2noc(N3CCN(c4ccc(OC)cc4)CC3)n2)cc1,1.43% (inactive)

row,Structure (SMILES),inhibition
1,CC1CCCC(NC(=O)COC(=O)c2cccc(S(=O)(=O)N(C)C)c2)C1C (stereo not drawn),-17.8% (inactive)
2,CCNc1nnc(-c2ccc(C)cc2)s1,-8.94% (inactive)
3,CC1C(=O)N2CCCc3cc(S(=O)(=O)NCc4ccc(F)cc4)cc1c32 (stereo not drawn),-7.22% (inactive)
4,CCO/C(C)=N\Oc1nc2nonc2nc1O/N=C(/C)OCC,28.8% (active)
5,CC(=O)NC1C(Oc2ccccc2)OC(CO)C(O)C1O (stereo not drawn),-6.61% (inactive)
6,COc1cc(OC)c(NC(=O)C2CCCN(S(=O)(=O)c3ccc4c(c3)oc(=O)n4C)C2)cc1Cl (stereo not drawn),-18.8% (inactive)
7,CCC(=O)Nc1cc(NC(=O)c2ccco2)ccc1C,3.59% (inactive)
8,CN(C)c1ccc(/C=N/NC(=O)NC23CC4CC(CC(C4)C2)C3)cc1,-17% (inactive)
9,COC(=O)c1c(NC(=O)CCN2CCOCC2)sc2c1CCCC2,-12.6% (inactive)
10,Cc1cc(NC(=O)[C@H](C)NC(=O)c2ccco2)ccc1Br,0.245% (inactive)
11,COc1cccc2c(C)nc(NC3=NCN(CC4CCCO4)CN3)nc12 (stereo not drawn),-8.02% (inactive)
12,Fc1ccc(C=Nc2ccc3c(c2)OCO3)cc1,10.6% (inactive)
13,O=C(O)c1ccc(NC(=O)C2CC2)cc1,0% (inactive)
14,O=C(CC(NCCc1ccc(Cl)cc1)C(=O)O)c1ccc(Br)cc1 (stereo not drawn),-5.44% (inactive)
15,COc1cccc(-n2c(=S)sc3c(=O)n4[nH]c(=O)c5ccccc5c4nc32)c1,-24.4% (inactive)
16,Cc1cc(NC(=O)COC(=O)C2CSC3(C)CCC(=O)N23)no1 (stereo not drawn),-17% (inactive)
17,CC(NCCN1CCOCC1)C(=O)NC1CCCCC1 (stereo not drawn),35.5% (active)
18,O=S1(=O)CCC(S(=O)(=O)NC2CCCC2)C1 (stereo not drawn),-11% (inactive)
19,COCCN=c1scc(-c2ccco2)n1/N=C/c1ccc(OC)cc1,-60.5% (inactive)
20,Cc1cc(C)n(CC(O)CNCc2ccco2)n1 (stereo not drawn),-21.2% (inactive)
21,CCCC(=O)N1CCN(c2ccc(NC(=O)c3ccco3)cc2Cl)CC1,36.3% (active)
